# Experimental data published in PubChem BioAssay (NCI).
# Compounds without any hit were thinned out: in the full panel of roughly 83,000, 20% have a hit.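 Cell lines were cultured in 96-well plates, exposed to a single compound concentration, and assessed for percent growth 48 hours later.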 Unmarked numbers belong to inactive results. The source made the active and inactive calls. The calls were made as follows: active = growth percent below 10; inactive = the rest.
# Test system: HL-60(TB) leukemia
# Test: NCI-60 one-dose screen, 48 h (100 = growth as untreated, 0 = no growth, -100 = all killed)
# Settings: 10 µM unless noted
row,SMILES,growth
1,C=CCOC(=O)C1=C(C)NC2=C(C(=O)CC(C)(C)C2)C1c1ccc(OC)cc1 (stereo not given),80.6%
2,COc1ccc(-c2nc3sccn3c2-c2ccnc(NCCCNS(=O)(=O)c3ccc(F)cc3)n2)cc1,-3.74% (active)
3,CN(C[C@@H]1COCCO1)S(=O)(=O)Nc1ccc2ccc3ncc(-c4cnn(C)c4)cc3c(=O)c2c1,48.1%
4,O=C(/C=C/c1ccccc1)Nc1ncc(Cc2ccccc2Cl)s1,-10.1% (active)
5,CCN(c1ccc(Cl)cc1)c1nc(-c2ccc([N+](=O)[O-])cc2)cs1,96.1%
6,Nc1nccc2c1ccn2-c1cccc(NC(=O)c2ccc(N3CCOCC3)c(C(F)(F)F)c2)c1,-3.75% (active)
7,CCc1ccc2c(c1)N(CCO)C1=C(C(=O)OC1)C2c1ccccc1 (stereo not given),94.9%
8,CC1=C(C(=O)/C=C/c2ccc(N(C)C)cc2)C(c2ccccc2)NC(=S)N1 (stereo not given),99.4%
9,CN1CCc2c(c3ccccc3c3ccccc23)C1,35.1%
10,Cn1c(=O)c2[nH]c(Cc3ccc4c(c3)OCO4)nc2n(C)c1=O,104%
11,CCN(CC)CCN1CC(O)=C(c2nc(-c3ccc(Cl)cc3)cs2)C1=N,-33.7% (active)
12,CCCS(=O)(=O)Nc1cccc(Nc2ncnc3cc(NC(=O)CCl)ccc23)c1Cl,-35.5% (active)
13,Cc1ccc[n+](CCC(N)=O)c1,86.6%
14,O=c1oc2cc(OS(=O)(=O)C3CC3)ccc2c2c1CCCCCC2,80.1%
15,O=C(NCCNc1nccc(-c2c(-c3cccc(O)c3)nc3sccn23)n1)c1ccccc1,93.3%
16,C[C@H]1[C@H](C)CC[C@]2(C(=O)N3CCN(C)CC3)CC[C@]3(C)C(=CC[C@@H]4[C@@]5(C)C/C(=C/c6ccco6)C(=O)C(C)(C)[C@@H]5CC[C@]43C)[C@H]12,-39.1% [100 µM] (active)
17,COc1cccc(/C=C/c2c(C(=O)O)cccc2[N+](=O)[O-])c1OC,97.4%
18,COc1cc(C2CC(c3ccc(C)cc3)=NN2C=O)ccc1Oc1nc2c(c(=O)n(C)c(=O)n2C)n1C (stereo not given),111%
19,O=[N+]([O-])c1ccc(-c2cc3c(Nc4ccc(OCc5cccc(Cl)c5)c(Cl)c4)ncnc3s2)cc1,44.2%
20,Oc1nc(NCc2ccccc2)sc1/C=C1\C=Nc2ncccc21,36.4%

row,SMILES,growth
1,CN1C(=O)C(C2=NN(C=O)C(c3ccc(F)cc3)C2)C(=O)N(C)C1=O (stereo not given),105%
2,Cc1ccc(S(=O)(=O)Oc2ccc(NC(=O)c3ccc(Cl)cc3)cc2)cc1,89.2%
3,COC(=O)Nc1nc2ccc(C(=O)C3CC3)cc2[nH]1,-56.2% (active)
4,Clc1nc(-c2cccnc2)nc2sc3c(c12)CCCCCC3,102%
5,S=C(Nc1ccccc1)c1ccccn1,107%
6,CC(/C=N/N1C(=O)c2ccccc2C1=O)c1ccccc1 (stereo not given),108%
7,O=C(O)c1ccc2c(c1Sc1ccccc1)C(=O)c1ccccc1C2=O,95.8%
8,CCCCC(CC)OC(=O)C(Br)CC (stereo not given),99.6%
9,COc1ccc(CSc2nc3cc(OC)c(OC)cc3c(=O)n2-c2ccc(OC)cc2OC)cc1,112%
10,COc1cc(/C=C\c2cc(OC)c(OC)c(OC)c2)cc(N)c1OC,48.8%
11,COc1ccc(C2=CN3CC=CCC3CC2=O)cc1 (stereo not given),110%
12,O=C1c2cc3c(cc2-c2c1c1ccc(Cl)cc1c(=O)n2C[C@H](O)[C@@H](O)[C@H](O)CO)OCO3,-5.75% (active)
13,C=CN(C(=O)N1CCN(c2cc3c(cc2F)c(=O)c(C(=O)O)cn3C2CC2)CC1)c1nc(-c2ccccc2)cs1,58.1%
14,COc1cc(F)c(-c2nc3c(C)cccc3n2Cc2c(F)cccc2F)c(F)c1,78.8%
15,CC(=O)N1N=C(c2ccc(C)cc2)CC1c1ccc(Oc2ccc(Br)cc2)cc1 (stereo not given),94%
16,COC(=O)c1c2c(c(C)[n+]([O-])c1C)C(=O)C(NCc1ccccc1)=CC2=O,-2.98% (active)
17,NCCOCCOc1ccccc1,108%
18,Nc1c(C(=O)Nc2ccccc2Cl)sc2nc3c(cc12)CN(Cc1ccccc1)CC3,75.6%
19,COc1cccc(CC(C)=C(c2ccc(OCCCN(C)C)cc2)c2ccc(OCCCN(C)C)cc2)c1,-68% (active)
20,CCCn1c(=S)sc2c(NNC(C)=O)nc(C)nc21,58.1%
